HT1080-NT tox: kills 2HG-producing HT-1080-NT fibrosarcoma cells | HT-1080-NT fibrosarcoma viability, CellTiter-Glo ATP luminescence, 48 h | Potency, µM (series often up to 46.1 µM), usual class: cytotoxic | actives 1.6% (n = 360,000) | AID 686970;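 also: NT is the 2HG producing partner of a matched IDH1 knockdown line; nearly all actives have a fitted effect of over 55% in size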
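HT-1080-NT fibrosarcoma cells (2HG-overproducing), 750 cells/well in RPMI with 5% FBS, dosed after 2 h and incubated 48 h at 37C. CellTiter-Glo luminescence normalized to DMSO and no-cell wells; concentration-response curves fitted and classed.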
KB-3-1 cytotox: KB-3-1 parental cell cytotoxicity. actives 1.4% (n = 400,000). KB-3-1 viability, CellTiter-Glo ATP luminescence, 72 h. Potency, µM (top dose mostly 46.1 µM), hits mostly cytotoxic; also: nearly all actives have a fitted effect of over 60% in size
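Here the drug-naive KB-3-1 line serves as comparator for MDR sub-line selectivity; cells received compound titrations, 72 h at 37 °C, then CellTiter-Glo readout.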
KB-V1 MDR tox: KB-V1 MDR subline cytotoxicity | KB-V1 MDR cells viability, CellTiter-Glo, 72 h | Potency, µM (series often up to 46.1 µM), usual class: cytotoxic | actives 3.4% (n = 400,000); also: nearly all actives have a fitted effect of over 60% in size
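KB-V1 MDR subline cells in DMEM (phenol-red free, 10% FBS) exposed to compounds in qHTS concentration series for 72 h at 37 degrees C. Viability read by CellTiter-Glo luminescence; concentration-effect curves fitted after normalization and correction.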
MCF10A rereplic: inducers of DNA re-replication in MCF 10A breast cells; MCF 10A DNA re-replication, Hoechst nuclear intensity, 48 h; Potency, µM (doses to about 46.1 µM), most hits filed as activators; actives 2.9% (n = 350,000); AID 624296; also: nearly all actives have a fitted effect of over 50% in size
SW480 rereplic: inducers of DNA re-replication in SW480 colon cancer cells | SW480 DNA re-replication, Hoechst DNA content imaging, 48 h | Potency, µM (series often up to 46.1 µM), actives largely listed as activators | actives 1.8% (n = 340,000) | AID 624297; also: nearly all actives have a fitted effect of over 55% in size
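Quantitative HTS format with DMSO vehicle controls; 48 hr drug incubation at 37 C, then 40 min Hoechst staining and scanning imager measurement at 405 nm excitation.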
HT1080 IDH1KD tx: toxicity to HT-1080 IDH1 knockdown cells (counter line); HT-1080 IDH1 knockdown viability, ATP luminescence, 48 h; Potency, µM (highest dose often 46.1 µM), usual class: cytotoxic; actives 2% (n = 360,000)
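CellTiter-Glo luminescence after 48 h compound exposure at 37 degrees C of IDH1-knockdown HT-1080 cells in 5% FBS RPMI. %Activity scaled between DMSO wells and cell-free media wells, with curves fitted and assigned curve classes.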
A number is an active result; n = inactive; u = inconclusive; x = not tested or not shown; ! = repeats disagree; [ ] = remark or other dose. Shown are actives, neighbours in structure and some others; about 8% of the full set was active somewhere. Calls follow the shape of the dose curve; as a rule, active = well fitted curve in the direction sought with a large enough effect; inconclusive = small, poorly fitted or top-dose-only effect, or another doubt; inactive = no such curve, though single readings can be large; an effect the other way counts as inactive or inconclusive.

SMILES	HT1080-NT tox	KB-3-1 cytotox	KB-V1 MDR tox	MCF10A rereplic	SW480 rereplic	HT1080 IDH1KD tx
O=S(=O)(c1ccccc1)N1CCC(O)(CSc2ccccc2)CC1	23µM	n	n	n	n	n
CCOC(=O)Nc1ccc2c(c1)C(=NO)c1ccccc1-2	n	u	8.2µM	u	n	n
CCOc1ccc(NC(=O)COC(=O)c2cc([N+](=O)[O-])ccc2N2CCOCC2)cc1	n	n	n	n	n	n
COc1ccccc1NC(=O)C(=O)N/N=C(\C)CC(=O)Nc1ccc(OCc2ccccc2)cc1	n	u	n	n	n	n
C/C(=N\NC(=O)c1cccc(Cl)c1)C1C(=O)c2ccccc2C1=O	13µM	23µM	9.2µM	u	3.7µM	8.2µM
Cc1ccc(S(=O)(=O)Nc2cc3c4c(c2)CCC(=O)N4CCC3)cc1	n	n	n	9.2µM	n	n
CC(C)COc1ccc(CSCCNC(=S)Nc2ccccc2)cc1	u	n	26µM	u	u	u
COc1ccc(N2CCN(C(=O)c3ccc4c(c3)N(Cc3ccc(F)cc3)C(=O)c3ccccc3S4=O)CC2)cc1 (centres undefined)	x	n	n	x	x	x
CCOC(=O)c1cccc(NS(=O)(=O)c2cc(-c3cnc(C4CC4)o3)ccc2C)c1	x	n	n	x	x	x
CNC(=O)COC(=O)c1ccccc1C(=O)c1ccc(Cl)c([N+](=O)[O-])c1	11.6µM	n	u	5.8µM	5.8µM	23.1µM
CC(=O)NC(c1ccc(Cl)cc1)c1ccc2cccnc2c1O (centres undefined)	u	n	u	n	n	u
Cc1ccc(S(=O)(=O)c2cc3c(=O)n4ccccc4nc3n(C)c2=N)cc1C	n	n	n	4.11µM	n	n
COc1ccc(/C=N/Nc2nc(-c3cccc(S(=O)(=O)N4CCCC4)c3)cs2)cc1OC	n	n	n	n	n	n
CCOC(=O)Cc1c(C)nc2c(C#N)c[nH]n2c1=O	n	n	u	n	n	n
COc1ccc(Cn2c(O)c(C=Nc3ccccc3)c3ccccc3c2=O)cc1	n	n	n	n	n	n
O=[N+]([O-])c1ccc(Sc2cccc[n+]2[O-])c2nonc12	0.15µM	u	u	u	u	0.58µM
Cc1ccc(/C=N/NC(=O)NN(C)c2ncc(C(F)(F)F)cc2Cl)cc1	n	n	n	n	n	u
Cc1ccccc1C(=O)Nc1ccc2nc3n(c(=O)c2c1)CCCC3	n	n	n	n	u	n
CNC(=S)N(Cc1ccc2c(c1)OCO2)C1CC(=O)N(c2ccc(F)cc2)C1=O (centres undefined)	n	u	16µM	n	n	n
CCOC(=O)C1(Cc2cccc(OC)c2)CCN(Cc2cccc(OC)c2OC)CC1	u	n	u	u	u	u
COc1ccc(C2C(C(=O)Nc3cccnc3)=C(C)Nc3nc(SCc4ccccc4)nn32)cc1 (centres undefined)	x	n	u	x	x	x
CCOC(=O)c1c(C)c(-c2ccccc2)n(CC(=O)NC(CC)Cc2ccccc2)c1C (centres undefined)	x	n	n	x	x	x
CCCCCCCCOc1ccccc1C(=O)Nc1ccc(C(=O)OCC[N+](C)(CC)CC)cc1	x	x	x	27µM	n	x
Nc1ccc(-n2nc3ccccc3n2)cc1	n	n	u	23.1µM	u	n
CCCOc1ccc(C(=O)Nc2ccc(NC(=O)c3ccccc3)c(C)c2)cc1	x	n	n	x	x	x
SMILES	HT1080-NT tox	KB-3-1 cytotox	KB-V1 MDR tox	MCF10A rereplic	SW480 rereplic	HT1080 IDH1KD tx
Cn1ccc2c(OCC(=O)Nc3cc(C(F)(F)F)ccc3Cl)cccc2c1=O	x	n	n	x	x	x
COC(=O)c1cc(=O)nc2sc3cc(OC)ccc3n12	n	n	n	n	n	n
COc1ccc(CC(=O)Nc2ccccc2N2CCCC2)cc1	n	n	n	n	u	n
Clc1ccc(CN(CC2CCCO2)C(c2cccs2)c2nnnn2C2CCCC2)cc1 (centres undefined)	n	u	20.6µM	u	n	n
CN(CC(=O)Nc1sc2c(c1C#N)CCCCC2)Cc1nc2ccccc2c(=O)[nH]1	n	n	16.4µM	u	n	n
CC(C)(C)NC(=O)Cn1c(=O)c(=O)n(Cc2ccccc2)c2ccc(Cl)cc21	n	n	21µM	n	n	n
CCOc1ccccc1N(CC)C(=O)c1cc2c(=O)n(CC)c3ccccc3c2s1	x	u	21µM	x	x	x
O=C(/C=C/c1cccc([N+](=O)[O-])c1)NC(=S)Nc1cccc(NC(=O)c2ccccc2Cl)c1	u	16µM	u	n	u	u
O=C(CSc1ncnc2c1nnn2Cc1ccccc1F)N1CCN(c2ccccc2)CC1	n	u	u	21µM	n	n
CCN(CC)CCNC(=O)CCc1c(C)nc2c(c(C)nn2-c2ccc(C)cc2)c1C	18µM	u	n	u	u	u
CC1(C(=O)NCC2CC2)Cc2c(-c3ccc4c(c3)OCO4)ccnc2O1 (centres undefined)	u	15µM	u	x	x	u
Cc1ccc2nc3c(cc(C(=O)NCCN4CCOCC4)c(=N)n3CCCN3CCOCC3)c(=O)n2c1	n	n	n	u	1.8µM	n
Cc1ccc(-c2nc(N)sc2-c2ccc(C)cc2)cc1	u	u	u	23µM	n	u
COc1ccc(OCC(=O)Nc2ccccc2N2CCCCC2)cc1	3.3µM	u	n	3.3µM	12µM	4.1µM
COc1cccc(C(=O)NC(=NCCc2c[nH]c3ccc(OC)cc23)Nc2nc(C)cc(C)n2)c1	x	n	23µM	x	x	x
Cc1ccc(S(=O)(=O)N2CCN(S(=O)(=O)c3ccccc3)C2)cc1	n	n	u	n	n	n
N#Cc1c(-c2ccc3c(c2)OCO3)cc[nH]c1=O	n	u	u	n	n	n
COc1cc(/C=C/C(=O)/C=C(O)/C=C/c2ccc(O)c(OC)c2)ccc1O	u	u	n	33.5µM	29.9µM	u
COc1cccc(NC(=O)Cn2c(=O)n(-c3ccc(C)cc3)c(=O)c3ccccc32)c1	x	u	n	x	x	x
COc1ccccc1-c1n[nH]nc1C1=CC(=O)C[C@H](c2ccc(F)cc2)C1	n	n	n	x	x	n
Cc1cc(C)n(CC(=O)N/N=C/c2ccc([N+](=O)[O-])s2)n1	u	u	u	u	21µM	u
CCOc1ccc(S(=O)(=O)NCc2ccncc2)cc1NC(=O)c1ccccc1	3.66µM	0.581µM	u	u	n	23.1µM
O=S(=O)(Nc1ccc(-c2ccc(N3CCCCC3)nn2)cc1)c1ccc(OC(F)(F)F)cc1	x	n	u	x	x	x
COc1cccc(OC)c1OCCCc1c(C)n[nH]c1C	n	n	18µM	n	n	n
Cc1nnsc1C(=O)NC1CCCc2c1cnn2-c1cc(F)cc(F)c1 (centres undefined)	n	n	n	n	n	n

Screens: PubChem BioAssay, National Center for Advancing Translational Sciences (NCATS)
